Compound activity (PubChem)
An excerpt weighted towards active compounds, which were near 3.1% of everything screened.
VDR inh: blocks the human vitamin D receptor | P11473 | VDR-SRC2-3 peptide fluorescence polarization, 2 h | Potency, µM, for the others: max response, negative = inhibition, hits mostly inhibitors | 400,000 compounds, 0.93% hits | AID 504847; further: potency means the concentration at half of the fitted maximal effect; on the % scale 0 is the no-effect control and ±100 the full control effect
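Fluorescence polarization assay measuring small-molecule disruption of VDR binding to the coregulator peptide SRC2-3. Compounds were pin-transferred (23 nl) into the reagent mix and incubated 2 h at room temperature before reading.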
TSG101-PTAP inh: blocks PTAP/TSG101 interaction to inhibit HIV-1 budding | Q99816 | Fluorescence polarization, FITC-PTAP peptide / Tsg101 binding | Potency, µM (series often up to 115 µM), for inactives: at the highest dose activity change, negative = inhibition, hits mostly inhibitors | 340,000 tested, under 10 active | AID 493005; active means well fitted inhibition curve with a large enough effect in the main read-out, with a control signal flat, not every such curve was filed as active; inconclusive means small, poorly fitted or top-dose-only effect, or effect the other way, or a change in a side signal; inactive means no such curve, though single readings can be large or run the other way; further: potency means the concentration at half of the fitted maximal effect; % of control where 0% means no effect
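Fluorescence anisotropy tracks displacement of a FITC-tagged PTAP peptide (50 nM) from the Tsg101 binding domain (10 uM), following a 20 min room-temperature incubation at pH 7.5.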
TSHR antagonist: blocks TSH signaling through the human TSH receptor; TSHR-expressing cells, TSH-stimulated cAMP HTRF, 2 h; stronger effect = lower value; activity change, negative = inhibition, % at 11.5 µM; P16473; 330,000 compounds, 0.2% hits;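 active means activity change below a set negative limit, meaning inhibition stronger than a set level, cut at about -70% in these data; inconclusive means activity change between two set negative limits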; further: on the % scale 0 is the no-effect control and ±100 the full control effect
Target sequence (P16473 whole entry, looked up): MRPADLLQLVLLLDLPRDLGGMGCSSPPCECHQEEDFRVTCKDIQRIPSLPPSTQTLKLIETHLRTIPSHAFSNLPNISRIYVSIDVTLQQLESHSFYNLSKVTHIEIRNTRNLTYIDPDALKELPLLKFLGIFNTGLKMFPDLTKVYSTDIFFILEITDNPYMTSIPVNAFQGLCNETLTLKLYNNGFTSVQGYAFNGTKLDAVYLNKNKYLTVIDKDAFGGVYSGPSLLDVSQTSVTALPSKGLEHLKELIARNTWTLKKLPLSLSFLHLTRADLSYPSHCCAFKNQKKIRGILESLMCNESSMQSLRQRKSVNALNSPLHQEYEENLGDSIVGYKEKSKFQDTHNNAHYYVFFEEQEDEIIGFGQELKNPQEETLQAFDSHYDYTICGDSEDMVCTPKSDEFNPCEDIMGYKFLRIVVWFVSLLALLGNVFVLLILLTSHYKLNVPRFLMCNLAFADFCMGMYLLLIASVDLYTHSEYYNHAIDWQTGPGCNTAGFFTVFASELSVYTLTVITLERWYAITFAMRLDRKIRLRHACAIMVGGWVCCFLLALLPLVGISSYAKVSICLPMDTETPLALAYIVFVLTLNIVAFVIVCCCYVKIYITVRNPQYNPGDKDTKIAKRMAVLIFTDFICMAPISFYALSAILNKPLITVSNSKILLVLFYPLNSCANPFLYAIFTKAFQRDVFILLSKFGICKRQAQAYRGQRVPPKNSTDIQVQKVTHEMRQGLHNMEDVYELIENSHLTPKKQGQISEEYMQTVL
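TSHR-expressing cells were treated with compounds, then stimulated with TSH at EC80 (4nM final) for 2 hours at 37 deg C. Cellular cAMP was measured by HTRF competition between lysate cAMP and cAMP-d2 for a cryptate-labelled anti-cAMP antibody.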
uPA surface inh: inhibitors of cell surface uPA generation. 330,000 compounds, 0.31% hits. Potency, µM (series often up to 38.3 µM), for inactives: top-dose activity change, negative = inhibition, hits mostly inhibitors. cell surface uPA generation assay, qHTS; active means well fitted inhibition curve with a large enough effect; inconclusive means small, poorly fitted or top-dose-only effect; inactive means no such curve, though single readings can be large or run the other way; tested in mouse RAW 264.7 cells; further: potency means the concentration at half of the fitted maximal effect; on the % scale 0 is the no-effect control and ±100 the full control effect; nearly all actives have a fitted effect of over 55% in size
PLK1 PBD inh: PLK1 (human) polo-box domain binding inhibition; P53350; Plk1 PBD binding of FITC phosphopeptide, fluorescence polarization; Potency, µM, inactives show max response, negative = inhibition, most hits filed as inhibitors; 360,000 compounds, 2.8% hits; AID 720504; further: potency means the concentration at half of the fitted maximal effect; series mostly up to about 57 µM; on the % scale 0 is the no-effect control and ±100 the full control effect; nearly all actives have a fitted effect of over 65% in size
* = called active by the depositor; u = inconclusive; x = no result given; ! = not confirmed by another sample. Unless noted, the call rests on the fitted dose curve; in most records, active means well fitted curve in the direction sought with a large enough effect; inconclusive means small, poorly fitted or top-dose-only effect, or another doubt; inactive means no such curve, though single readings can be large; an effect the other way counts as inactive or inconclusive.

SMILES	VDR inh	TSG101-PTAP inh	TSHR antagonist	uPA surface inh	PLK1 PBD inh
CCc1ccc(-n2c(=O)c3c(C)c(C(=O)N(C)C)sc3n(Cc3ccccc3C#N)c2=O)cc1	7%	x	x	x	x
S=c1[nH]c2nc(Cl)c(Cl)nc2[nH]1	x	x	x	x	-21%
Nc1ccc(/C=C/C(=O)c2cccs2)cc1	-13%	29%	-11	-6%	40%
CCC(C)C(NC(=O)c1ccccc1NC(=O)c1ccccc1)C(=O)O (stereo not drawn)	u	-5%	1	0%	27µM*
NC(=O)c1c(NC(=O)CCCC(=O)O)sc2c1CCCCCC2	u	-1%	-2	0%	27µM*
C[C@H]([C@H](C)N1CC(=O)NC(=O)C1)N1CC(=O)NC(=O)C1	45µM*	x	x	x	x
Cc1nc(Nc2ccc(Cl)c(Cl)c2)sc1C(=O)Nc1ccccc1	u	-8%	1	15%	27µM*
Fc1ccc(Nc2nc(-c3ccoc3)nc3ccccc23)cc1	16µM*	x	x	x	x
O=C(O)/C=C/C(=O)Nc1ccc(C2(c3ccc(NC(=O)/C=C/C(=O)O)cc3)c3ccccc3-c3ccccc32)cc1	25µM*	-5%	-86*	6%	30µM*
Cc1oc2ccc(O)c(CN3CCN(Cc4ccccc4)CC3)c2c1C(=O)Nc1ccccc1	3%	x	x	x	x
Cc1nnc(SCC(=O)c2c(N)n(C)c(=O)n(C)c2=O)[nH]c1=O	-15%	-5%	-6	3%	24µM*
NC(=O)OC[C@H](O)COc1ccc(Cl)cc1	-8%	x	x	x	x
O=C1NC(Cc2c[nH]c3ccccc23)C(=O)N1Cc1ccccc1 (stereo not drawn)	21%	2%	-10	9%	4%
CC(=O)c1ccc(NC(=O)CCc2c(C)nn(-c3ccc(N4CCOCC4)nn3)c2C)cc1	u	-6%	3	0%	21µM*
COc1cccc2cc(C(=O)N3CCN(C45CC6CC(CC(C6)C4)C5)CC3)c(=O)oc12	6%	-3%	0	-11%	27µM*
CCOc1ccc(C2N(c3cc(C)on3)C(=O)C3CCCN32)cc1OC (stereo not drawn)	-27%	-8%	-4	-1%	27µM*
CS(=O)(=O)N(Cc1ccc(Cl)cc1)c1ccc(C(=O)N2CCN(c3ccccc3)CC2)cc1	0%	-9%	-1	2%	-1%
Cn1c(=O)c2c(nc(NCCCCO)n2Cc2ccccc2Cl)n(C)c1=O	-3%	x	x	x	x
Cc1ccc(C(=O)C[n+]2ccc3ccccc3c2)cc1	9%	-2%	-1	1%	8%
CCOC(=O)N1CCN(C(=O)Cn2ncc3ccccc32)CC1	-23%	5%	-5	18%	30µM*
COc1ccc(C(=O)N2CCC3(CCCN(Cc4cc(C(F)(F)F)cc(C(F)(F)F)c4)C3)CC2)cc1	-11%	x	x	x	x
COc1cc(C(=O)Oc2cc(C)cc(C)c2)cc(OC)c1OC	14%	0%	7	7%	2%
N#Cc1cc([N+](=O)[O-])ccc1N1CCCC1	u	-7%	0	2%	27µM*
Cc1ccc(C(=O)N/C(=C/c2ccccc2F)C(=O)NCCCn2ccnc2)cc1	-9%	-2%	6	1%	27µM*
O=C(CSc1ccc2ccccc2n1)NCc1ccc2c(c1)OCO2	-20%	-1%	4	1%	24µM*
SMILES	VDR inh	TSG101-PTAP inh	TSHR antagonist	uPA surface inh	PLK1 PBD inh
S=c1[nH]c2cnc(Cl)nc2[nH]1	u	-6%	x	3%	24µM*
c1ccc(CSc2nnc3ccc(-c4ccco4)nn23)nc1	17%	-3%	-8	-4%	-6%
CCNC(=S)N1CCN(c2ccc([N+](=O)[O-])cc2)CC1	-9%	-2%	-7	-2%	30µM*
Cc1cc(-c2nnc3sc(C4CCCCC4)nn23)n[nH]1	-14%	-4%	1	-1%	27µM*
CCCCC/C=C\CC(O)/C=C/c1cccc(CC(O)CCCCO)n1 (stereo not drawn)	50µM*!	x	-14	x	x
CCC(C)N(C(=O)CSc1ccc(NC(C)=O)cc1)C1CCS(=O)(=O)C1 (stereo not drawn)	3%	1%	-4	-1%	30µM*
CS(=O)(=O)c1ccccc1C(=O)Nc1ccc(-c2nc3ccccc3[nH]2)cc1	-3%	4%	13	-16%	-14%
COc1ccc(CCNC(=O)c2ccc3c(c2)N(Cc2ccc(Cl)cc2)C(=O)c2ccccc2S3)cc1OC	3%	x	x	x	x
c1cc(SSc2ccncc2)ccn1	32µM*	-2%	2	13%	1.9µM*
Cc1[nH][nH]c(=O)c1C(c1ccc(-c2ccc(Cl)c(Cl)c2)o1)c1c(C)[nH][nH]c1=O	79µM*	-9%	3	u	15µM*
O=C(O)COc1ccccc1-c1nc(-c2ccccc2)c(-c2ccccc2)[nH]1	-12%	-4%	-8	-15%	34µM*
COc1ccc(C2CC(=O)c3cc(-c4nc(-c5cccc([N+](=O)[O-])c5)cs4)c(=O)n(-c4ccccc4C)c3C2)cc1 (stereo not drawn)	1%	x	x	x	x
CCOC(=O)c1cnc2ccc(OC)cc2c1NCCc1ccccc1	0%	x	x	x	x
COC(=O)c1ccc(C)c(NC(=O)CN(c2ccccc2)S(=O)(=O)N(C)C)c1	-19%	0%	-13	0%	21µM*
CCn1c(SCC(=O)c2cc(OC)ccc2OC)nc2c1c(=O)n(C)c(=O)n2C	x	x	0	x	x
O=C(CCN1C(=O)C2C3C=CC(C3)C2C1=O)NCCc1ccccc1 (stereo not drawn)	-10%	-4%	-1	5%	24µM*
COc1ccc(C)cc1NC(=O)c1nnn(-c2c(C)cccc2C)c1C	9%	x	x	x	x
COc1ccc(S(=O)(=O)n2[nH]c(=O)c(CCO)c2C)c([N+](=O)[O-])c1	-14%	-1%	-6	-2%	13µM*
O=C(c1cccc(F)c1)N1CCC2(CCCN(c3ccncc3)C2)CC1	2%	x	x	x	x
CC1(c2nnnn2-c2ccc3c(c2)OCCO3)CCC(=O)N1CCc1ccc(O)cc1 (stereo not drawn)	x	x	x	x	-10%
CN(C)S(=O)(=O)c1cccc(NC(=O)c2cncc(Br)c2)c1	-15%	-2%	-15	3%	-4%
Cc1ccn2c(Nc3ccccc3)c(-c3c[nH]c4ccccc34)nc2c1	-20%	x	x	x	x
CC1=NN(c2ccccc2)C(=O)/C1=C/N(C)C	-2%	-8%	4	-1%	-10%
CC1=Nc2cc(C(=O)O)ccc2Sc2c(C)ccc(C)c21	4%	-7%	-3	x	-18%
CC(=O)C1CCC2C3CC(C)C4=CC(=O)CC[C@@]4(C)C3C(O)C[C@@]12C (stereo partly drawn)	-1%	x	x	x	x
CCc1cccc(C)c1Nc1c(-c2ccc(N3CCOCC3)cc2)nc2ncccn12	-3%	x	x	x	x
CCN(C(=O)CSc1nnc(-c2ccco2)n1CC)c1c(N)n(Cc2ccccc2)c(=O)[nH]c1=O	13%	-7%	0	3%	-15%
S=C(NCCCc1cnc[nH]1)NCCCN(Cc1ccc(Cl)cc1)c1ncc(Br)cn1	-18%	x	x	x	x
